Measurements from the supplement of paper PMC12340641.
Counter-ions that a name gives are not always drawn.

Columns and labels:
[1] = molecular target: IKZF1 (dCK*-IKZF1 fusion in HEK293FT) (UniProt Q13422); experiment: inhibition of IKZF1 HTRF signal (DMSO = 0%, pomalidomide 10 uM = 100%); higher = lower IKZF1 protein level; conditions: compound concentration: 5 uM, overnight (~20 h)
In short: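 Values are percent inhibition of IKZF1 signal, normalised plate by plate against vehicle and a reference degrader. HEK293FT cells stably expressing an IKZF1 fusion were seeded at 2000 per well in 384-well plates and exposed to 5 μM compound in single wells overnight at 37 °C. After 30 min lysis at room temperature, lysates were incubated overnight with a commercial HTRF total-IKZF1 antibody kit, and the background-subtracted 665/620 nm time-resolved FRET ratio was read. On each plate, vehicle was set at 0% and the reference degrader at 100%.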

HEK293FT dCK*-only = experiment: relative growth in counter assay (no AraC = 100%, AraC + DMSO = 0%); higher = more growth rescue independent of IKZF1; conditions: compound concentration: 5 uM; AraC concentration: 0.3 uM; overnight pretreatment + 4 days AraC
In short: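 This counter assay used HEK293FT cells expressing only an engineered kinase construct, seeded at 300 per well in 384-well plates. Compound was added at 5 μM 2 h after seeding, and after overnight at 37 °C the cells received a nucleoside suicide substrate at 0.3 μM plus medium for 4 days. On day 5, nuclei stained with Hoechst 33342 were counted by imaging, and relative growth was normalised per plate; wells without suicide substrate were set at 100% and wells with substrate plus vehicle at 0%.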

HEK293FT dCK*-IKZF1 = experiment: relative growth recovery (pomalidomide 10 uM = 100%, DMSO = 0%); higher = more growth rescue (IKZF1 fusion degradation); conditions: compound concentration: 5 uM; AraC concentration: 0.3 uM; overnight pretreatment + 4 days AraC
In short: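 On day 5, whole-well imaging was used to count Hoechst 33342-stained nuclei of HEK293FT cells stably carrying a deoxycytidine kinase–IKZF1 fusion. These cells had received 5 μM compound 2 h after seeding, followed after overnight at 37 °C by a nucleoside suicide substrate at 0.3 μM plus medium for 4 days. Growth recovery was normalised on each plate against a reference degrader and vehicle, which defined 100% and 0%, and values are duplicate means from separate days.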

Sequence of IKZF1 (dCK*-IKZF1 fusion in HEK293FT) (Q13422 whole entry, looked up, the tested form may be a part): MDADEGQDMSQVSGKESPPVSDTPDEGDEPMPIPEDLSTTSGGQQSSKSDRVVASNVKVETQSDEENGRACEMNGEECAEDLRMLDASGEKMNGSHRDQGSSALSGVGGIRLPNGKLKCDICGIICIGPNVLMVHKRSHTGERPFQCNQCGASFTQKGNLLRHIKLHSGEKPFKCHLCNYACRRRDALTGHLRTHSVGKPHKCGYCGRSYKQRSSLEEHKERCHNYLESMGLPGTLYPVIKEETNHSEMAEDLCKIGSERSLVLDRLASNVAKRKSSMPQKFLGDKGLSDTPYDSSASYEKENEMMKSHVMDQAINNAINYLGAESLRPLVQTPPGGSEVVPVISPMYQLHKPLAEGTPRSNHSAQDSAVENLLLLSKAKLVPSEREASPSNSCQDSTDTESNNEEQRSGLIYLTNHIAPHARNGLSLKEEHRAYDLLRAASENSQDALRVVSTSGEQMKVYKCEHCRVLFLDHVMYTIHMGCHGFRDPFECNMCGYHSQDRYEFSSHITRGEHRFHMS

Row | SMILES | inhibition of IKZF1 HTRF signal [1] [%] | relative growth in counter assay (HEK293FT dCK*-only) [%] | relative growth recovery (HEK293FT dCK*-IKZF1) [%]
1 | COc1cccc2c1C(=O)c1c(O)c3c(c(O)c1C2=O)C[C@@](O)(C(=O)CO)C[C@@H]3O[C@H]1C[C@H](N)[C@H](O[C@@H]2CCCCO2)[C@H](C)O1 [Pirarubicin] | 37.3 | -33.8 | -13.1
2 | O=C1Nc2ccccc2/C1=C1/Nc2ccccc2/C1=N\O [indirubin-3-monoxime] | -16.5 | 4.61 | 1.19
3 | O=C1C=CC(=O)C2=C1C1c3ccccc3C2c2ccccc21 | -32.2 | -0.91 | -0.735
4 | Cc1cccc(C)c1NC(=O)CN1CCN(CCCC(c2ccc(F)cc2)c2ccc(F)cc2)CC1 [lidoflazine] | -30.1 | 35.6 | 36.1
5 | C/C(=N\NC(=S)N1CCC1)c1ccccn1 | -11.1 | -34.6 | -12.9
6 | CCN(CC)CCCN(c1ccccc1)C1Cc2ccccc2C1 [aprindine] | 2.2 | 4.05 | 1.23
7 | CC(=O)Oc1ccccc1C(=O)Nc1ncc([N+](=O)[O-])s1 | 22.3 | -5.9 | 0.37
8 | COc1cc(OC)c(/C=C2/C(=O)Nc3ccccc32)c(OC)c1 | -15.9 | -33.5 | -11.3
9 | O=C(NCCO[N+](=O)[O-])c1cccnc1 | -26.3 | -5.9 | -1.74
10 | CC[N+](CC)(CC)CC(=O)Nc1c(C)cccc1C | -32.9 | -2.01 | -0.165
11 | Oc1cc(CNC(=S)/C=C/c2cc(O)c(O)c(Br)c2)cc(O)c1O | -32.2 | -34.9 | -11.9
12 | Cc1cccc(Nc2nc(-c3ccncc3)cs2)c1 | -51.1 | -8.26 | -0.535
13 | COc1cc(C(=O)NS(=O)(=O)c2ccccc2C)ccc1Cc1cn(C)c2ccc(NC(=O)OC3CCCC3)cc12 [Zafirlukast (Accolate)] | -6.19 | 0.38 | 0.805
14 | Nc1nc(N)c2nc(-c3cccc(O)c3)cnc2n1 | 28.6 | -10.5 | -2.13
15 | CC1=C(/C=C/C(C)=C/C=C/C(C)=C/C(=O)Nc2ccc(O)cc2)C(C)(C)CCC1 [Fenretinide] | -30.4 | -13.7 | -1.99
16 | FC(F)(F)c1ccccc1-c1cc(C(F)(F)F)c2[nH]c(C3=NOC4(CCCCC4)C3)nc2c1 | 28.1 | -7.93 | -3.06
17 | Clc1ccc2c(N3CCN(CCCN4CCN(c5ccnc6cc(Cl)ccc56)CC4)CC3)ccnc2c1 | 17 | 3.87 | -1.17
18 | CO[C@H]1CC[C@H](N2C(=O)CNc3ncc(-c4ccc(C(C)(C)O)nc4)nc32)CC1 | -19.1 | -9.67 | -7.24
19 | COCCN(C(=O)c1cc(OC)c(OC)c(OC)c1)c1nc(-c2ccccc2)cs1 [eact] | -41.3 | -0.03 | -1.76
20 | CC(C)c1ccc(-c2cc(=O)c3ccccc3o2)cc1 | -25.6 | -5.2 | 0.225
21 | C[C@H]1O[C@@H](O[C@H]2[C@@H](O)C[C@H](O[C@H]3[C@@H](O)C[C@H](O[C@H]4CC[C@]5(C)C6C[C@@H](O)[C@]7(C)[C@@H](C8=CC(=O)OC8)CC[C@]7(O)C6CC[C@@H]5C4)O[C@@H]3C)O[C@@H]2C)C[C@H](O)[C@@H]1O (stereo not given in full) | 68.6 | -34.9 | -12.4
22 | O=C(Nc1cc(C(F)(F)F)ccc1O)Nc1cc(C(F)(F)F)ccc1O | -27.7 | -5.68 | -1.77

Row | SMILES | inhibition of IKZF1 HTRF signal [1] [%] | relative growth in counter assay (HEK293FT dCK*-only) [%] | relative growth recovery (HEK293FT dCK*-IKZF1) [%]
23 | CN(C)CCCN1c2ccccc2Sc2ccccc21 | -35.6 | 5.27 | -2.24
24 | O=C(O)c1cc([N+](=O)[O-])ccc1NCCCc1ccccc1 | -22.5 | -2.81 | -1.86
25 | C[C@@H]1CC(=O)NN=C1c1ccc(NN=C(C#N)C#N)cc1 | -27.1 | 11.2 | -2.62
26 | CN1CCC[C@@H]1CCO[C@](C)(c1ccccc1)c1ccc(Cl)cc1 | -21.3 | 6.03 | -3.56
27 | CCn1c(=O)[nH]c2ccccc21 | -34.6 | -8.57 | 0.15
28 | COc1cc(C(=O)NS(=O)(=O)c2ccccc2C)ccc1Cc1cn(C)c2ccc(NC(=O)OC3CCCC3)cc12 [Zafirlukast] | -43.3 | -15.2 | -5.17
29 | O=c1[nH]c(=O)n([C@H]2C[C@H](O)[C@@H](CO)O2)cc1F [Floxuridine] | 14.5 | -29.6 | -9.7
30 | CCOC(=O)Nc1ccc2c(c1)N(C(=O)CCN1CCOCC1)c1ccccc1S2 [moracizine] | -24.3 | -9.21 | -0.545
31 | NC(=O)N/N=C/c1ccc(Oc2ccc(F)cc2)cc1 | -35 | 2.45 | -1.07
32 | COc1cc(NS(C)(=O)=O)ccc1Nc1c2ccccc2nc2ccccc12 | -14.1 | -35.1 | -13.2
33 | Cc1cccc(C)c1NC(=O)C(C)N (stereo not given) [Tocainide] | 20.5 | -12.9 | -3.04
34 | O=c1oc2c(O)c(O)cc3c(=O)oc4c(O)c(O)cc1c4c23 | 5.6 | -6.38 | -3
35 | COc1c(C)c2c(c(O)c1C/C=C(\C)CCC(=O)O)C(=O)OC2 | -27.2 | -31.1 | -11.7
36 | CC[C@]1(O)C[C@H]2CN(CCc3c([nH]c4ccccc34)[C@@](C(=O)OC)(c3cc4c(cc3OC)N(C=O)[C@H]3[C@@](O)(C(=O)OC)[C@H](OC(C)=O)[C@]5(CC)C=CCN6CC[C@]43[C@@H]65)C2)C1 [Vincristine Sulfate] | 33.3 | -33.5 | -12.2
37 | O=C1c2c(O)cccc2Cc2cccc(O)c21 | 14 | -0.62 | -0.185
38 | Nc1ccc2ncnc(NCCc3ccc(Oc4ccccc4)cc3)c2c1 | 20.9 | -8.23 | -2.79
39 | Oc1cc(O)cc(/C=C/c2ccc(O)c(O)c2)c1 [piceatannol] | 6.73 | -9.71 | -2.98
40 | CN(C)c1ccc(C(=C2C=CC(=[N+](C)C)C=C2)c2ccc(N(C)C)cc2)cc1 | -12.9 | -35.1 | -13.1
41 | CC[C@@]1(O)C(=O)OCc2c1cc1n(c2=O)Cc2cc3c(CN(C)C)c(O)ccc3nc2-1 [Topotecan (Hydrochloride)] | 1.64 | -36.8 | -15.9
42 | CCC1(O)CC2CN(CCc3c([nH]c4ccccc34)[C@@](C(=O)OC)(c3cc4c(cc3OC)N(C=O)C3[C@]45CCN4CC=C[C@@](CC)([C@@H](OC(C)=O)[C@]3(O)C(=O)OC)[C@H]45)C2)C1 (stereo not given in full) [Vincristine sulfate] | -23.3 | -33.7 | -11.8
43 | CCOC(=O)C1=C(C)NC(C)=C(C(=O)OC)C1c1cccc([N+](=O)[O-])c1 (stereo not given) | -32.3 | -1.02 | 2.87
44 | CN1CCCC(CC2c3ccccc3Sc3ccccc32)C1 (stereo not given) [metixene] | -23.4 | 2.04 | 1.64

Row | SMILES | inhibition of IKZF1 HTRF signal [1] [%] | relative growth in counter assay (HEK293FT dCK*-only) [%] | relative growth recovery (HEK293FT dCK*-IKZF1) [%]
45 | CNCCC(Oc1ccc(C(F)(F)F)cc1)c1ccccc1 (stereo not given) [Fluoxetine HCl] | -26.7 | -5.41 | 1.15
46 | COc1ccc(-c2ccc3ncc4c(c3c2)n(-c2ccc(N3CCNCC3)c(C(F)(F)F)c2)c(=O)n4C)cn1 | 88.1 | -35.1 | -15.2
47 | Cc1ccccc1N=Nc1ccc(N=Nc2c(O)ccc3ccccc23)c(C)c1 [Solvent Red 24] | 13.9 | -1.17 | -0.495
48 | CC(CCc1ccc(O)cc1)NCCc1ccc(O)c(O)c1 (stereo not given) [Dobutamine (hydrochloride)] | -39.6 | -8.05 | -1.22
49 | CCC(=O)N1CCN(c2ccc(-n3c(=O)ccc4cnc5ccc(-c6cnc7ccccc7c6)cc5c43)cc2C(F)(F)F)CC1 [Torin 1] | 35.7 | -27.5 | -10.5
50 | CCOC(=O)c1ccc(N)cc1 | 16.4 | -10.5 | -2.68
51 | Oc1ccc(/C=C/c2cc(O)cc(O)c2)cc1 [Resveratrol] | -25.5 | 5.43 | 2.06
52 | O=C(Nc1cnc(Cl)nc1)c1ccc(F)c(F)c1 | -25.3 | 1.83 | 4.13
53 | COCCOC(=O)C1=C(C)NC(C)=C(C(=O)OC/C=C/c2ccccc2)C1c1cccc([N+](=O)[O-])c1 (stereo not given) [cilnidipine] | -8.24 | -4.05 | -0.035
54 | Nc1ncn([C@H]2C[C@H](O)[C@@H](CO)O2)c(=O)n1 [Decitabine] | 12 | -31.4 | -11.4
55 | COc1ccc2c(C)nc(Nc3nc(C)c(C)c(O)n3)nc2c1 [madrasin] | -28.1 | 6.01 | 0.18
56 | COc1ccc(NC(=O)c2ccc(-c3ccc(-c4noc(C)n4)cc3C)cc2)cc1N1CCN(C)CC1 | -35.8 | -19.7 | 1.76
57 | CCN(CC)C(=S)SSC(=S)N(CC)CC | -34.2 | -35.6 | -12.6
58 | COC(=O)Nc1nc2cc(C(=O)c3ccccc3)ccc2[nH]1 [Mebendazole] | 9.13 | -30.6 | -10.7
59 | COc1cccc2c(O)c3c(O)c4c(c(O)c3c(O)c12)=C(O[C@H]1C[C@H](N)[C@H](O)[C@H](C)O1)C[C@](O)(C(C)=O)C=4 [Daunorubicin HCl] | 56.3 | -34.8 | -13.9
60 | COc1cc([C@@H]2c3cc4c(cc3[C@@H](O[C@@H]3O[C@@H]5CO[C@@H](C)O[C@H]5[C@H](O)[C@H]3O)[C@H]3COC(=O)C23)OCO4)cc(OC)c1O (stereo not given in full) [Etoposide] | -10.2 | -34.7 | -12.9
61 | CC[C@@]1(O)C(=O)OCc2c1cc1n(c2=O)Cc2c-1nc1cc(F)c(C)c3c1c2[C@@H](N)CC3.CS(=O)(=O)O [Exatecan Mesylate] | -4.98 | -35.8 | -15.4
62 | CN(C)C(=O)C(CCN1CCC(O)(c2ccc(Cl)cc2)CC1)(c1ccccc1)c1ccccc1 [Loperamide HCl] | 3.48 | -7.07 | -1.04
63 | CCc1oc2ccccc2c1C(=O)c1cc(Br)c(O)c(Br)c1 | 11.6 | -6.05 | -2.28
64 | CC(C)/N=c1\cc2n(-c3ccc(Cl)cc3)c3ccccc3nc-2cc1Nc1ccc(Cl)cc1 | 16.2 | -8.1 | 0.915
65 | CN1CCN(CCCN2c3ccccc3Sc3ccc(Cl)cc32)CC1 | -26.7 | 4.19 | 1.47
